# Assay results published in PubChem BioAssay AID623868 (Vanderbilt High Throughput Screening Facility, 2012).
# Among all 2,100 compounds or so, about 760 (36%) were called active.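 How the source made its calls: active means thallium-flux fluorescence traces judged by eye to show enhanced or reduced glutamate response, manual score 1 or -1, so both directions (some results past the limit were not filed as active); inactive means the rest, including fluorescent or raised-baseline compounds.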 Not all results are given here.
# Assay: thallium influx changes without GIRK channels – cell-based, HEK-293 rmGlu8, no GIRK, thallium flux, counter-screen for GIRK activator project, confirmation (AID 623868);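 further: extra codes mark interference with 3 for fluorescent and 4 for baseline rise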
# Conditions: thallium flux fluorescence, at 10 µM, actives lie on both sides, codes: 1 enhancer, -1 blocker, 0 none, thallium stimulus containing EC20 glutamate
row,SMILES,manual score
1,CCOC(=O)C1CCCN(C(=O)c2cc(-c3ccccc3)on2)C1 (stereo not given),0 (inactive)
2,COc1cc(NC(=O)Cc2cccs2)cc(OC)c1,0 (inactive)
3,CC(c1ccco1)N(C(=O)c1ccccc1NS(=O)(=O)c1cc([N+](=O)[O-])ccc1Cl)c1ccccn1 (stereo not given),1 (active)
4,Cc1ccc(N=Nc2ccc(O)c3ncccc23)cc1,1 (active)
5,CCOP(=O)(c1ccccc1)c1nc(-c2ccccc2C)oc1N1CCCCC1 (stereo not given),0 (inactive)
6,CCn1c(N)c(C(=O)NCc2ccco2)sc1=S,0 (inactive)
7,CCOc1ccc(C(=O)NC(=S)N(Cc2ccccc2)Cc2ccccc2)cc1,1 (active)
8,CCCCC(=O)N1CCCC(c2nc3c(nnn3Cc3cc(C)ccc3C)c(=O)[nH]2)C1 (stereo not given),0 (inactive)
9,COc1ccccc1Nc1ccc(Nc2ccccc2OC)nn1,0 (inactive)
10,O=C(CSc1nnc(-c2c[nH]c3ccccc23)n1-c1ccc(F)cc1)NCc1ccco1,-1 (active)
11,Fc1ccc(NC(=S)N/N=C/c2ccc(F)c(F)c2)c(F)c1,1 (active)
12,O=C(CSc1nc2ccccc2n1CCc1ccccc1)N1CCOCC1,0 (inactive)
13,O=C1NC(=S)/C(=C\c2ccc(-c3ccccc3Cl)o2)S1,3 (inactive)
14,Cc1ccc(-n2ncc3c(SCc4ccccc4)ncnc32)cc1,1 (active)
15,COc1ccc(NC(=O)CSc2nnc(-c3ccccn3)n2Cc2ccco2)cc1OC,0 (inactive)
16,COC(=O)c1ccc(NS(=O)(=O)c2ccc(SC)cc2)cc1,0 (inactive)
17,OC(CNCC1CCCO1)Cn1c2ccc(Br)cc2c2cc(Br)ccc21 (stereo not given),0 (inactive)
18,O=C(N/C(=N\O)c1ccccc1)Nc1ccc(Cl)cc1,0 (inactive)
19,Cc1ccc(C)c(NC(=S)NNC(=O)c2csc(C(C)C)c2)c1,1 (active)
20,CCCOc1cccc(OCCSc2nc(C)cc(=O)[nH]2)c1,0 (inactive)
21,Cc1ccccc1C(=O)N/N=C/c1ccc([N+](=O)[O-])s1,0 (inactive)
22,O=C1CN(C(=O)CSc2nc3cc(Cl)ccc3c(=O)n2Cc2ccccc2)c2ccccc2N1,1 (active)
23,CC(C)c1ccc(-c2noc(C3CCCN(S(C)(=O)=O)C3)n2)cc1 (stereo not given),0 (inactive)
24,Clc1ccccc1-c1nnc2sc(-c3ccccn3)nn12,0 (inactive)
25,CN(C=O)CP(=O)(O)CCN1CCCC1=O,0 (inactive)
26,CCOC(=O)c1sc2ncnc(NCc3ccco3)c2c1C,1 (active)
27,O=C(CCS(=O)NCc1ccccc1)NCc1ccccc1 (stereo not given),0 (inactive)

row,SMILES,manual score
1,Cc1cccc(C)c1NC(=O)C(NC(=O)c1ccccn1)c1ccc([N+](=O)[O-])cc1 (stereo not given),0 (inactive)
2,CCN1CCN(C(=O)c2ccc3c(=O)n(C4CCCC4)c(=S)[nH]c3c2)CC1,0 (inactive)
3,COC(=O)c1ccccc1NC(=S)NC(NC(=O)c1ccco1)C(Cl)(Cl)Cl (stereo not given),1 (active)
4,COc1ccc(-n2nnnc2SCC(=O)N2CCOCC2)cc1,0 (inactive)
5,CCNC(=S)N/N=C1\C(=O)c2cccc3cccc1c23,1 (active)
6,CCOC(=O)C1=C(C)Nc2nnnn2C1c1ccccc1Cl (stereo not given),-1 (active)
7,COC(=O)C(NC(=O)COc1ccccc1)(Nc1nc2c(s1)CCCC2)C(F)(F)F (stereo not given),0 (inactive)
8,CC(C)CCn1c(CN2CCN(Cc3ccccc3)CC2)nc2c1c(=O)[nH]c(=O)n2C,0 (inactive)
9,O=C(CCn1c(=O)oc2ccccc21)N1CCN(c2ccccc2Cl)CC1,0 (inactive)
10,O=C(NNS(=O)(=O)c1cc(Cl)cc(Cl)c1)c1sccc1-n1cccc1,0 (inactive)
11,CCOc1ccccc1OCCCCCc1c(C)n[nH]c1C,0 (inactive)
12,CC(C)=CCC(C)(C)CNC(=O)NC1CCCCC1,0 (inactive)
13,CNC(=O)c1ccc2nc(NC(C)=O)sc2c1,0 (inactive)
14,Cc1ccc(C)c(NC(=S)NNC(=O)c2csc3c2CCC(C)C3)c1 (stereo not given),1 (active)
15,O=C(NNC(=O)c1cc(-c2ccccc2)n(-c2ccccc2)n1)c1cccc([N+](=O)[O-])c1,1 (active)
16,COC(=O)c1cccc(NC(=S)Nc2cccc(Cl)c2Cl)c1,1 (active)
17,CC1CCc2c(sc(NC(=O)C(=O)NCc3ccco3)c2C#N)C1 (stereo not given),1 (active)
18,CC(C)C1Cc2c(sc3c2c(=O)n(Cc2ccccc2)c2nncn32)CO1 (stereo not given),-0.5 (inactive)
19,C=CCNC(=O)NC(=S)c1ccccc1,1 (active)
20,O=C(NNS(=O)(=O)c1ccccc1F)c1cccc(S(=O)(=O)N2CCOCC2)c1,0 (inactive)
21,COc1ccc(Cn2nnnc2C(c2ccc(F)cc2)N2CCN(C3CCCC3)CC2)cc1 (stereo not given),0 (inactive)
22,CN1CCN(S(=O)(=O)c2cccc(S(=O)(=O)c3cccc(S(=O)(=O)N4CCN(C)CC4)c3)c2)CC1,0 (inactive)
23,Cc1ccc(-n2nc(-c3cccs3)cc2C(=O)NCC2CCCO2)c(C)c1 (stereo not given),-0.5 (inactive)
24,O=C(NC(=S)Nc1cccc(Cl)c1N1CCCCC1)c1ccco1,1 (active)
25,COc1ccc(C(C)N2CC34C=CC(O3)C(C(=O)OCC(C)C)C4C2=O)cc1 (stereo not given),0 (inactive)
26,COc1ccc(NC(=O)Nc2ccccc2OC)cc1,0 (inactive)
27,COc1ccc2nc(N=Nc3ccc(O)c4ccccc34)sc2c1,0 (inactive)

row,SMILES,manual score
1,N=c1c2c(ncn1CCN1CCOCC1)Oc1ccc3ccccc3c1C2c1ccccc1 (stereo not given),0 (inactive)
2,CC(C)(C)CC(C)(C)NCC(O)COc1c(F)cc(Br)cc1F (stereo not given),4 (inactive)
3,CC(C)c1nc(=S)n(-c2ccccc2)[nH]1,1 (active)
4,C/C(=N\NC(=S)NC(C)C)c1ccc(Cl)s1,1 (active)
5,O=C1c2ccccc2C(=O)N1Nc1ccccc1,0 (inactive)
6,Cc1onc(-c2c(F)cccc2Cl)c1C(=O)OCn1nnc2ccccc2c1=O,0 (inactive)
7,c1ccc2c(NC3CCCC3)nnc(NC3CCCC3)c2c1,0 (inactive)
8,S=c1[nH]ccn1-c1cccc(Cl)c1,0 (inactive)
9,CCOC(=O)c1ccc(NC(=S)NC(=O)COc2ccccc2)cc1,0 (inactive)
10,C/C(=N\NC(=S)NCCc1ccccc1)c1cccs1,3 (inactive)
11,C=CCn1c(=S)[nH]c2nc3c(cc2c1=O)CCCC3,1 (active)
12,O=c1c2ccccc2[nH]c(=S)n1CCCN1CCN(C2CCCCC2)CC1,1 (active)
13,Cc1ccc(S(=O)(=O)CC(=O)Nc2ccc(S(=O)(=O)Nc3onc(C)c3C)cc2)cc1,0 (inactive)
14,O=C(CN1C(=O)c2cccc3cccc(c23)C1=O)N1CCN(c2ccccn2)CC1,3 (inactive)
15,Fc1ccc(NC(=S)NCc2ccccc2Cl)cc1,0 (inactive)
16,Cc1ccc(C(=O)CC(=O)c2cc(Cl)ccc2O)cc1,0 (inactive)
17,Cc1cccc2c(=O)cc(C)n(CC(=O)N3CCCCC3)c12,-0.5 (inactive)
18,Cc1cc(C)c2nc(SCC(=O)NCCC3=CCCCC3)cc(C)c2c1,1 (active)
19,COC(=O)c1ccccc1NC(=S)NC(=O)COc1ccccc1,1 (active)
20,COc1ccc(C(=O)NC(=S)N2CCCCC2)cc1,1 (active)
21,Cc1cc(N2CCN(c3ccccc3)CC2)nc(NCc2ccccc2)n1,0 (inactive)
22,O=C(NC(=S)NNC(=O)c1cccs1)c1ccc(Br)o1,1 (active)
23,SC(COCc1ccccc1)CN1CCN(Cc2ccc3c(c2)OCO3)CC1 (stereo not given),0 (inactive)
24,CC1CCN(CC(O)COC2CCC(C(C)(C)C)CC2)CC1 (stereo not given),0 (inactive)
25,COC(=O)C1CCCN1C(=O)c1cccs1 (stereo not given),0 (inactive)
26,S=c1nn[nH]n1C12CC3CC(CC(C3)C1)C2,1 (active)
27,Cc1c(C#N)c2ncn(CC#N)c(=O)c2n1-c1ccccc1,0 (inactive)

row,SMILES,manual score
1,CCCN(CCC)CCCOC(=O)c1ccc(Cl)cc1Cl,0 (inactive)
2,COC(=O)c1ccc(CSc2nnc(Nc3ccccc3OC)s2)o1,0 (inactive)
3,Cc1ccccc1C(=O)NNC(=S)NC(=O)c1ccccc1,1 (active)
4,CC(=O)Nc1ccc(Oc2ncccn2)cc1,0 (inactive)
5,CC1(C)CC(c2nc(-c3ccc(Br)cc3)cs2)CCS1 (stereo not given),0 (inactive)
6,Cc1ccc(-c2[nH]nc3c2C(c2ccoc2)C(C#N)=C(N)O3)cc1C (stereo not given),0 (inactive)
7,CCOC(=O)Cc1csc(NC(=S)NC(=O)c2ccc(C)cc2)n1,1 (active)
8,CCOC(=O)c1cccc(NC(=O)CSc2nnc(C3CCCCC3)n2C)c1,-1 (active)
9,COc1ccc(C)cc1NC(=O)NCCC1=CCCCC1,0 (inactive)
10,O=C(NCCN1CCN(C(=O)Nc2ccccc2)CC1)Nc1ccccc1,0 (inactive)
11,O=C(COc1ccccc1)NNC(=S)NC(=O)c1ccc(Cl)cc1Cl,1 (active)
12,Cc1ccccc1C(=O)NC(=S)Nc1sc2c(c1C#N)CCCC2,0 (inactive)
13,O=C(Nc1ccc(N2CCCCC2)c(Cl)c1)c1ncn[nH]1,0 (inactive)
14,CCc1cccc(NC(=O)NC2CCCCC2)c1,-0.5 (inactive)
15,CCCCn1c(SCC(=O)NCc2ccco2)nc2ccccc2c1=O,1 (active)
16,Cc1cccc(OCC(=O)Nc2ccccc2N2CCN(C(=O)C(C)C)CC2)c1C,-1 (active)
17,CCCCN(CCCC)C(=S)N/N=C/c1c(C)[nH]n(-c2ccccc2)c1=O,1 (active)
18,COC(=O)c1cc(NC(=O)c2ccoc2C)cc(C(=O)OC)c1,0 (inactive)
19,Cc1ccc([N+](=O)[O-])cc1NC(=S)NC(=O)c1ccco1,1 (active)
20,O=C(Nc1ccccc1-c1nnn(CC(=O)N2CCc3ccccc3C2)n1)C1CCC1,-1 (active)
21,C=CCNC(=O)C1CC(=O)N(c2ccc(OCC(=O)Nc3ccccc3)cc2)C1 (stereo not given),0 (inactive)
22,Cc1ccc(-n2nnnc2-c2nc3ccccc3s2)cc1,0 (inactive)
23,Cc1cc(NC(=O)CSc2nc3ccsc3c(=O)n2NC(=O)c2ccccc2)no1,0 (inactive)
24,COc1ccccc1N1CCN(Cc2cc(Br)c(O)c3ncccc23)CC1,1 (active)
